# In PubChem BioAssay (NCATS):
# Inconclusive results are not listed. Active and inactive are the calls of the source. Unless noted, calls follow the shape of the dose curve; as a rule, active = well fitted curve in either direction with a large enough effect (not every such curve was filed as active); inconclusive = small, poorly fitted or top-dose-only effect, or another doubt; inactive = flat fitted curve, though single readings scatter.
# What was measured:
# [1] = AP1 Signaling Pathway (AID 357); conditions: ME-180 AP-1-bla reporter, EGF-induced, beta-lactamase ratio, 5 h; at 7.69 µM (top of the series) unless noted; also: % is scaled to controls: 0 for no effect and ±100 for the full control effect
# How it was run: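 In this screen, ME-180 cells in Opti-MEM with 0.5% dialyzed FBS received EC50 EGF and compound titrations for 5 h. AP-1 reporter beta-lactamase was detected via CCF4 ratio, giving AC50 for positive and negative modulators.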
# [2] = biological target: Cytochrome P450 1A2 (Homo sapiens) (UniProt P05177); assay: p450-cyp1a2 (AID 410; calls by dose curve; also: potency is read from the fitted curve at half-maximal effect;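 as to activity change, negative = inhibition: -100% = full effect of reference inhibitor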)
# Sequence of Cytochrome P450 1A2 (Homo sapiens) (P05177 whole entry, looked up): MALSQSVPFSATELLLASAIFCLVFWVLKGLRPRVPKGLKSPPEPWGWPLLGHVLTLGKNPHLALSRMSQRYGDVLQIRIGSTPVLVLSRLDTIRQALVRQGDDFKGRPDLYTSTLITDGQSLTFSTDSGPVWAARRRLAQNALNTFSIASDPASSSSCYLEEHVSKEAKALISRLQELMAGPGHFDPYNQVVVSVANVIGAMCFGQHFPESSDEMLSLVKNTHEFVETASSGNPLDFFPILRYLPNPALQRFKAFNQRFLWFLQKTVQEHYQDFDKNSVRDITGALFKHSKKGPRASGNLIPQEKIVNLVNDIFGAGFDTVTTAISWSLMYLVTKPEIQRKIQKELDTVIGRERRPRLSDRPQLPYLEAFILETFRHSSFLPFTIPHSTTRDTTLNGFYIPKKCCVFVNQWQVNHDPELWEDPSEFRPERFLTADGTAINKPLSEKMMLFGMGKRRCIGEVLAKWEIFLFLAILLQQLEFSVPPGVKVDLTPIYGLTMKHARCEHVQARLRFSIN
# How it was run: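 Human CYP1A2 (20nM) demethylated Luciferin-ME at its Km (100uM) in 100mM KPO4. After 10 min compound preincubation, NADPH regeneration ran the reaction 60 min at room temperature. Luciferin was read by luminescence, normalized to 57 uM furafylline.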
# [3] = NFAT Signaling Pathway (AID 444); conditions: Jurkat NFAT-bla M1, carbachol, beta-lactamase ratio, 5 h; at 7.69 µM (top of the series) unless noted;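 also: carbachol stimulus at about its EC50 of 1 µM final; % is scaled to controls: 0 for no effect and ±100 for the full control effect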
# How it was run: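 Read-out: CCF4 FRET ratio (460 nm/530 nm) after 1 h RT dye loading, used for %activity and AC50 from titration series. Cells: Jurkat NFAT-β-lactamase/M1 line, treated with compound plus 1 uM carbachol for 5 h, 37 °C.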
# [4] = Stat Signaling Pathway (AID 446); conditions: ME-180 SIE beta-lactamase reporter, IL-6 stimulated, 5 h; at 7.69 µM (top of the series) unless noted;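 also: ME-180 cervical cancer cells given 40 pM IL-6 alongside compound; SIE-controlled beta-lactamase reporter measured as 460/530 nm FRET emission ratio; % is scaled to controls: 0 for no effect and ±100 for the full control effect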
# How it was run: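 ME-180 cells carrying a SIE-driven beta-lactamase reporter are stimulated with 40 pM IL-6 for 5 h at 37C in the presence of compound. The 460/530 nm FRET substrate ratio is read after 2.5 h at RT. Data are normalised to 300 pM IL-6 and to 125 nM JAK inhibitor controls.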
# [5] = biological target: Glucocorticoid receptor (Homo sapiens) (UniProt P04150); assay: GR-EFC Redistribution (AID 451; calls by dose curve; also: potency is read from the fitted curve at half-maximal effect); conditions: CHO-K1 GR-EFC translocation, beta-gal luminescence, 2 h
# Sequence of Glucocorticoid receptor (Homo sapiens) (P04150 whole entry, looked up, the tested form may be a part): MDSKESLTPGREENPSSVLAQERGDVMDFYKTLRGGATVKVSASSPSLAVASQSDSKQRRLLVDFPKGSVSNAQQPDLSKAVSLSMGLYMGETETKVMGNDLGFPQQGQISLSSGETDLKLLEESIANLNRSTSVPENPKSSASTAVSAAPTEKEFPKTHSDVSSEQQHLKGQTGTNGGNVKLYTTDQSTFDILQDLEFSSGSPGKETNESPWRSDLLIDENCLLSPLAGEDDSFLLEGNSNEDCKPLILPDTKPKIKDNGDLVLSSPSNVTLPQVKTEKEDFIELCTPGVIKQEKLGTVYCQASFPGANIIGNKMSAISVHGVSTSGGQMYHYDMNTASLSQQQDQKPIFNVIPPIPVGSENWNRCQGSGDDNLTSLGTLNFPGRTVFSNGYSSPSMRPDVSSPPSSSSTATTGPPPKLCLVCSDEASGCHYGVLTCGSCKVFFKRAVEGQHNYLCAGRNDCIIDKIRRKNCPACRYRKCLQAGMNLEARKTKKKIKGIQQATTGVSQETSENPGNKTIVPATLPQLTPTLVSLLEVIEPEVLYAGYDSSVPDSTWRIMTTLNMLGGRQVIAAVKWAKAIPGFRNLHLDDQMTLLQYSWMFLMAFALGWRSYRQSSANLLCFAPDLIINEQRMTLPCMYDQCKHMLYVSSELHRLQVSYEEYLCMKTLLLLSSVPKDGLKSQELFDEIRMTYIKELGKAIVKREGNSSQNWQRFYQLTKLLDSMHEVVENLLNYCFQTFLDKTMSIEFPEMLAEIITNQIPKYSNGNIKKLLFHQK
# How it was run: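 Translocation of GR-ED fusion to nuclear EA restores b-gal, read by luminescence after 1 h room-temperature detection. Engineered CHO-K1 biosensor cells, 1,000/well, exposed 2 h at 37 C to titrations up to 46 uM final.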
# [6] = biological target: Mitogen-activated protein kinase 10 (Mus musculus) (UniProt Q61831); assay: JNK3 AlphaScreen Assay (AID 530);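 also: kinase came from lysate of stimulated human HepG2 cells; signal reports phosphorylation of biotinylated GST-cJun 1-79 at Ser73 with 10 µM ATP; % is scaled to controls: 0 for no effect and ±100 for the full control effect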
# How it was run: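 Room-temperature AlphaScreen kinase assay; pre-activated HepG2 lysate as JNK3 source, biotin-GST-cJun(1-79) substrate, 10 uM ATP, compound 15 min preincubation.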
# [7] = biological target: 3',5'-cyclic-AMP phosphodiesterase 4B (Homo sapiens) (UniProt Q07343); assay: qHTS Assay for Inhibitors of PDE-IV (AID 607; active = well fitted activation curve with a large enough effect in the main read-out, with a control signal flat, not every such curve was filed as active; also: % of control where 0% means no effect)
# Sequence of 3',5'-cyclic-AMP phosphodiesterase 4B (Homo sapiens) (Q07343 whole entry, looked up): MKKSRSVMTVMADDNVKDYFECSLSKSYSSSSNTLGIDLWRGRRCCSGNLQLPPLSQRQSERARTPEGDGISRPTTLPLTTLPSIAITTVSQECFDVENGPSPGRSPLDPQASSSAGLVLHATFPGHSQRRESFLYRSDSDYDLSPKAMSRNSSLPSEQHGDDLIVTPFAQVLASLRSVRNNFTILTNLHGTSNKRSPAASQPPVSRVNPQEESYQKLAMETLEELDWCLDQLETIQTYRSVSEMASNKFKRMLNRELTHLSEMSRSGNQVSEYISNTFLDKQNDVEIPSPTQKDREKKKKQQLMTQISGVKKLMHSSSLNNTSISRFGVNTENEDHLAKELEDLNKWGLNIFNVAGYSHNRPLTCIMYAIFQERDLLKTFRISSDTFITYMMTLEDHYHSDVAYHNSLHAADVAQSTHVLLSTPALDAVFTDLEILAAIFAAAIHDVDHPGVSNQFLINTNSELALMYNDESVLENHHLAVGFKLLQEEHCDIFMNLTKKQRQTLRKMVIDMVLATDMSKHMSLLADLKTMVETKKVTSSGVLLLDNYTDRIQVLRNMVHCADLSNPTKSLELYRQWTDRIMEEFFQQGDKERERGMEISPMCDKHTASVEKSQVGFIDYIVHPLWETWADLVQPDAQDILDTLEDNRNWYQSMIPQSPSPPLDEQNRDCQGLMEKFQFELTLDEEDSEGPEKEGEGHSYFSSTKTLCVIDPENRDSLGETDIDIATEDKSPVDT
# How it was run: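 HEK293 ACTOne cells with CNG channel (1000/well), endogenous PDE4; membrane potential dye, compounds up to 22.9 uM final. Fluorescence Ex 535/Em 590; RO 20-1724 (100 uM final) as reference.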
# [8] = biological target: Cytochrome P450 2D6 (Homo sapiens) (UniProt P10635); assay: qHTS Assay for Inhibitors and Substrates of Cytochrome P450 2D6 (AID 891; active = well fitted curve in the direction sought with a large enough effect; an effect the other way counts as inactive or inconclusive; also: potency is read from the fitted curve at half-maximal effect; nearly all actives have a fitted effect of over 60% in size)
# Sequence of Cytochrome P450 2D6 (Homo sapiens) (P10635 whole entry, looked up): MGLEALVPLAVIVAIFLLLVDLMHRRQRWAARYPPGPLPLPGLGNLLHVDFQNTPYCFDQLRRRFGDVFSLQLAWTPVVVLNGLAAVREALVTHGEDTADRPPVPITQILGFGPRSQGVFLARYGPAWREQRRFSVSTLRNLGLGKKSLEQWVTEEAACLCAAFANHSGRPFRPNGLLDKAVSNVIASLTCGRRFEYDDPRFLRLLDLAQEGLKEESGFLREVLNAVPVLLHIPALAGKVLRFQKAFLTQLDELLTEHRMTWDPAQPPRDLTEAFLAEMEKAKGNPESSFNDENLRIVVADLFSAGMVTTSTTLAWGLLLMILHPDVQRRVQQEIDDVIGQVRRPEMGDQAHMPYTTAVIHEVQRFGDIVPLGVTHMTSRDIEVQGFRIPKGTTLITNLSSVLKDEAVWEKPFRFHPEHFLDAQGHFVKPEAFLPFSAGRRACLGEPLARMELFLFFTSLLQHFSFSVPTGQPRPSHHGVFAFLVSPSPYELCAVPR
# How it was run: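 Human CYP2D6 (5 nM) with 30 uM Luciferin-ME EGE (at Km) in 100 mM KPO4, compound preincubated 10 min, then NADPH regeneration system for 60 min at room temperature. Luciferin read by luminescence; normalized to 1.43 uM quinidine.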
# [9] = qHTS Assay for Identification of Small Molecule Agonists for Hypoxia Response Element Signaling Pathway (AID 914; active = well fitted activation curve with a large enough effect in the signal ratio, with a control signal flat, not every such curve was filed as active; the % refers to the signal ratio; also: % of control where 0% means no effect); conditions: ME-180 (cervical carcinoma) HRE-bla reporter, beta-lactamase ratio, CoCl2, 17 h; activation: stronger effect = higher value
# How it was run: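 In Opti-MEM containing 0.5% dialyzed FBS and 10 mM HEPES, ME-180 HRE-bla cells received a compound titration and EC50 CoCl2. They were incubated 17 hours, then CCF4-loaded 2.5 hours at room temperature before ratio reading.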
# [10] = qHTS Assay for Lipid Storage Modulators (AID 1519; calls by dose curve); conditions: Drosophila S3 cells, BODIPY lipid droplet/cell ratio, laser cytometry, cells loaded with oleic acid; for activity change, negative = inhibition: at 57.5 µM (top of the series)
# How it was run: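 Cells seeded at 5,000 per well were treated with compounds over a concentration series and loaded with oleic acid (400 uM, as added). Lipid droplet fluorescence (488 nm excitation, 500-530 nm channel) was read by laser-scanning cytometry and normalized to 20 uM Triacsin C.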
# [11] = Primary qHTS for small molecule stabilizers of the endoplasmic reticulum resident proteome: Secreted ER Calcium Modulated Protein (SERCaMP) assay (AID 1508630; active = well fitted curve in the direction sought with a large enough effect; an effect the other way counts as inactive or inconclusive; also: % is scaled to controls: 0 for no effect and ±100 for the full control effect)
# How it was run: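 GLuc-SERCaMP-expressing SH-SY5Y cells, pretreated 16 h with compound, are challenged with thapsigargin to empty ER calcium stores; after 4 h, coelenterazine is added directly to the medium and luminescence is imaged.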
# [12] = biological target: Lysosomal acid glucosylceramidase (Homo sapiens) (UniProt P04062); assay: Glucocerebrosidase-p2 (AID 348; in the data active = potency below about 10 µM; also: potency is read from the fitted curve at half-maximal effect); conditions: purified GBA, blue fluorogenic substrate, 40 min
# Sequence of Lysosomal acid glucosylceramidase (Homo sapiens) (P04062 whole entry, looked up): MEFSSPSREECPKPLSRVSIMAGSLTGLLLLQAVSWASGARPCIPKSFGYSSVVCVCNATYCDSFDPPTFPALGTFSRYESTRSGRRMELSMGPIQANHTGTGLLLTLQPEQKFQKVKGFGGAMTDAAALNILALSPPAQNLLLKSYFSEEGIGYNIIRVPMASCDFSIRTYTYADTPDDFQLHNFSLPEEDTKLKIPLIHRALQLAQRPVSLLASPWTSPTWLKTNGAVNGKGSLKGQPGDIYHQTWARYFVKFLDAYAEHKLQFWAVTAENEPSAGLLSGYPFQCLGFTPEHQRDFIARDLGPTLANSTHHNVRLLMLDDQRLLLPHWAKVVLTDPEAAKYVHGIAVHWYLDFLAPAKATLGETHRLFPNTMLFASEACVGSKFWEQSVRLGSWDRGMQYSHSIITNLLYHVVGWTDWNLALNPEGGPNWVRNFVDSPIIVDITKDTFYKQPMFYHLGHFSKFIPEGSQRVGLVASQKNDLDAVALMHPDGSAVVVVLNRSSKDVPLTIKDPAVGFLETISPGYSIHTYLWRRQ
# How it was run: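 Compounds titrated from 0.6 nM upwards against 0.2 nM enzyme in pH 5.9 citric acid/KH2PO4, taurocholate, tween-20; blue fluorogenic substrate 80 uM, 40 min room temperature, stopped and read Ex 365/Em 440 for AC50.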
# [13] = biological target: Glucocorticoid receptor (Homo sapiens) (UniProt P04150); assay: GR-GFP Redistribution (AID 450;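 active = compounds whose dose series gives a full or clear partial fitted curve of increased nuclear translocation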; also: potency is read from the fitted curve at half-maximal effect); conditions: U2OS GR-GFP nuclear translocation, laser cytometry, 2 h
# [14] = biological target: Cytochrome P450 3A4 (Homo sapiens) (UniProt P08684); assay: qHTS Assay for Inhibitors and Substrates of Cytochrome P450 3A4 (AID 884; active = well fitted curve in the direction sought with a large enough effect; an effect the other way counts as inactive or inconclusive; also: % is scaled to controls: 0 for no effect and ±100 for the full control effect; nearly all actives have a fitted effect of over 50% in size)
# Sequence of Cytochrome P450 3A4 (Homo sapiens) (P08684 whole entry, looked up): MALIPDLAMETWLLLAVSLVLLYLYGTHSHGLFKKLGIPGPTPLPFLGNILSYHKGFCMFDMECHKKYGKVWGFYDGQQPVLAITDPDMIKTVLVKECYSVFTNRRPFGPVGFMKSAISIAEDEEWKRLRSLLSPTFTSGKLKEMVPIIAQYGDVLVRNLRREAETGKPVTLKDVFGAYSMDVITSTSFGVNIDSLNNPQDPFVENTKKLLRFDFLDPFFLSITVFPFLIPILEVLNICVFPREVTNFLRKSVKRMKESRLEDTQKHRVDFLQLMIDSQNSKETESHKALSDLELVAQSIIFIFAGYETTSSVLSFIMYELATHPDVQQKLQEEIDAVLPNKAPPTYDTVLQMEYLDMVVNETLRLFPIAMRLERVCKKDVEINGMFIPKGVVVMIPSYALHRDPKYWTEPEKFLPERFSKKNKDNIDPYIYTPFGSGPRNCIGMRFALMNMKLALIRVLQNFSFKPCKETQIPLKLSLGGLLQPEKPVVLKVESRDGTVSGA
# How it was run: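 20 nM human CYP3A4 with 25 uM Luciferin-PPXE (at KM) in 200 mM KPO4, preincubated 10 min with compound; NADPH regeneration started a 60 min RT reaction. Luciferin detected by luminescence, normalized to 57 uM ketoconazole as full inhibition.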
# [15] = Confirmation and Secondary Assay for Modulators of Hemoglobin Beta Chain Splicing at IVS2 654 locus (AID 910; active = well fitted curve in the direction sought with a large enough effect; an effect the other way counts as inactive or inconclusive;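 also: HeLa cells stably carrying EGFP split by mutant beta-globin IVS2-654 intron; per-well total GFP intensity by laser scanning cytometry after 2-day treatment; % of control where 0% means no effect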)
# How it was run: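 Readout: per-well total peak green fluorescence (488 nm ex, 500–520 nm em) from objects 5–250 µm, reflecting correct splicing of an EGFP-654 reporter. Compounds were applied for 2 days at 37 °C to overnight-plated HeLa EGFP-654 cells; controls were DMSO and 500 nM IVS2-654 PNA.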
# [16] = Confirmation and Secondary Assay for Modulators of Hemoglobin Beta Chain Splicing at IVS2 705 locus (AID 930; active = well fitted curve in the direction sought with a large enough effect; an effect the other way counts as inactive or inconclusive;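 also: HeLa cells stably expressing the EGFP-705 splicing reporter; GFP fluorescence per well restored by corrected splicing of the IVS2-705 intron in EGFP; % of control where 0% means no effect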)
# How it was run: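 Per-well GFP, captured at 1 x 8 µm resolution with 488 nm excitation, served as the read-out for HeLa EGFP-705 cells incubated 2 days with test compound versus DMSO.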
# [17] = biological target: Ubiquitin carboxyl-terminal hydrolase 1 (Homo sapiens) (UniProt O94782); assay: Inhibitors of USP1/UAF1: Pilot qHTS (AID 504865; active = well fitted curve in the direction sought with a large enough effect; an effect the other way counts as inactive or inconclusive;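 also: rhodamine fluorescence freed from ubiquitin-rhodamine substrate followed over time; top concentration of the series differs between compounds; % is scaled to controls: 0 for no effect and ±100 for the full control effect; nearly all actives have a fitted effect of over 35% in size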)
# Sequence of Ubiquitin carboxyl-terminal hydrolase 1 (Homo sapiens) (O94782 whole entry, looked up): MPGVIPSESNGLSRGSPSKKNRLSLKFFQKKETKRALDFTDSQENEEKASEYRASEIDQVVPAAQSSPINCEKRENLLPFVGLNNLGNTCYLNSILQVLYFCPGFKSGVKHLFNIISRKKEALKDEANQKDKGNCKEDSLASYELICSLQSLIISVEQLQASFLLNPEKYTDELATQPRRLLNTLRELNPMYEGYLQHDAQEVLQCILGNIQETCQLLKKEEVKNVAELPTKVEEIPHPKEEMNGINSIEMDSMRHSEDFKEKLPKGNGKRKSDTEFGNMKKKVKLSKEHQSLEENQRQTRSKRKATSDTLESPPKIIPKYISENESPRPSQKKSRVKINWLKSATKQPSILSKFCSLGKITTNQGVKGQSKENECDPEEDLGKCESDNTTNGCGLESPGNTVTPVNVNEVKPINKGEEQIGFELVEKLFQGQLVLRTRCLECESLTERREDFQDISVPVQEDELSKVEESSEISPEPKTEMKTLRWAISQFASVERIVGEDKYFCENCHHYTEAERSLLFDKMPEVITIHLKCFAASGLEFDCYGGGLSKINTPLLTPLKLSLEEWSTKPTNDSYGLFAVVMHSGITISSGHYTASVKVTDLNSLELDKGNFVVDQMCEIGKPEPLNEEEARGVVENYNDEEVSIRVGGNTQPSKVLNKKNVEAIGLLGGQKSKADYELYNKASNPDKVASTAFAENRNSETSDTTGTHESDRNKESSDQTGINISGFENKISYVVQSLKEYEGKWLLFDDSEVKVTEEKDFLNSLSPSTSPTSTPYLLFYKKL
# How it was run: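 In 50mM HEPES pH 7.8 containing 0.5mM EDTA, 1mM TCEP, 0.1 mg/ml BSA and 0.01% Tween-20, 1nM USP1/UAF1 is exposed to compound for 15 min, then Ub-Rho (150nM final) is added and fluorescence is read over time.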
# [18] = biological target: Cytochrome P450 3A4 (Homo sapiens) (UniProt P08684); assay: qHTS Assay for Activators of Cytochrome P450 3A4 (AID 885; active = well fitted curve in the direction sought with a large enough effect; an effect the other way counts as inactive or inconclusive; also: nearly all actives have a fitted effect of over 65% in size)
# How it was run: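 Human CYP3A4 (20 nM) with Luciferin-PPXE at 25 uM (its KM) in 200 mM KPO4; 10 min compound preincubation, then NADPH regeneration and 60 min reaction at RT. Luciferin read by luminescence; normalized to 57 uM ketoconazole full inhibition.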
# [19] = measured here: cell count channel max response
# [20] = measured here: lipid channel max response
SMILES,"activity change, negative = inhibition [1]",Potency [2],"activity change, negative = inhibition [3]","activity, negative = inhibition [4]",Potency [5],outcome [6],Potency [7],Potency [8],activation [9],"activity change, negative = inhibition [10]","max response [10, 19] [%]","max response [10, 20] [%]",Potency [11],Potency [12],Potency [13],Potency [14],outcome [15],outcome [16],Potency [17],Potency [18]
COCC(=O)N1CCC[C@@]2(CCN(Cc3ccccc3OC)C2)C1,-5.37% (inactive),inactive,7.38% (inactive),-1.88% (inactive),> 46 µM (inactive),inactive,inactive,6.31 µM (active),-5.2% (inactive),3.26% (inactive),0.0589,5.61,inactive,,,,,,,
COCCNc1cc(-c2ccccc2C(F)(F)F)ncn1,1.05% (inactive),15.8 µM (active),1.43% (inactive),11% (inactive),> 46 µM (inactive),inactive,inactive,,,,,,inactive,> 11.4 µM (inactive),> 46 µM (inactive),inactive,inactive,inactive,inactive,
COc1ccc(NC(=O)N2CCCC3(CCN(C(=O)c4c(C)noc4C)CC3)C2)cc1,-6.4% (inactive),inactive,7.7% (inactive),-0.272% (inactive),> 46 µM (inactive),inactive,inactive,,,3.9% (inactive),14.4,18.8,inactive,,,,,,,inactive
